Experiment [1] can be described thus: compounds binding Alexa647 anti-His antibody – biochemical, small-molecule microarray, 635 nm fluorescence, artefact control for SMM control protein annotation, primary screen (AID 1128).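 Further: score merges feature fluorescence with signal-to-noise for each printed compound spot.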 As to conditions: higher = more signal.
Experiment [2] relates to Human papillomavirus type 1a E7 protein (residues 1-88). Put plainly: HPV1a E7 small-molecule binders, primary screen, biochemical, small-molecule microarray, residues 1-88, 635 nm (AID 1129). As to conditions: small-molecule microarray binding, fluorescence 635 nm; higher = more signal.
Experiment [3] has as its target Focal adhesion kinase 1 (Homo sapiens) (UniProt Q05397). Description: PTK2 protein binding on printed compound slides – biochemical, small-molecule microarray, 635/667 nm fluorescence, BSA, DTT, primary screen (AID 1130).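 Further: composite of spot emission at 667 nm and signal to noise over triplicate slides.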 As to conditions: 635 nm fluorescence, higher = more signal.
The subject of experiment [4] is Fibrinogen (Alexa647-labelled). Description: Alexa647-fibrinogen binding to printed small molecules – biochemical, small-molecule microarray, 635/667 nm fluorescence, artefact control for SMM control-protein annotation, profiling panel (AID 1131).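 Further: z-score merges 667 nm fluorescence with per-spot signal-to-noise over triplicate slides.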 To be noted: fibrinogen-A647 binding fluorescence, higher = more signal.
In experiment [5] the target is Follistatin (Homo sapiens) (UniProt P19883). Description: FST protein binding to printed compounds – biochemical, small-molecule microarray, 635/667 nm fluorescence, primary screen (AID 1132). As to conditions: 635 nm fluorescence, higher = more signal.
Sequence of Follistatin (Homo sapiens) (P19883 whole entry, looked up): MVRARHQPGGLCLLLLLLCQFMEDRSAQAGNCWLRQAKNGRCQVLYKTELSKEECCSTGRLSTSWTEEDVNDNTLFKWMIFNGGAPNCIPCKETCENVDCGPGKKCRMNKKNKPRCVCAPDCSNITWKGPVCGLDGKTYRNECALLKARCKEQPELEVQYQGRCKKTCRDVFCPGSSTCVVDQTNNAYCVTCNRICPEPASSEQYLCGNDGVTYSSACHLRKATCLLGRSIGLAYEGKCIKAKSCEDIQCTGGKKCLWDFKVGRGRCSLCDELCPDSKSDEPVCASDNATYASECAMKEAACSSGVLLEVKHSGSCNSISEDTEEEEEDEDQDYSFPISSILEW
For experiment [6], the target named is Fibroblast growth factor 2 (Homo sapiens) (UniProt P09038). Description: basic fibroblast growth factor binding to printed compounds – biochemical, small-molecule microarray, 635/667 nm fluorescence, primary screen (AID 1133). To be noted: FGF2, fluorescence 635/667, higher = more signal.
Sequence of Fibroblast growth factor 2 (Homo sapiens) (P09038 whole entry, looked up): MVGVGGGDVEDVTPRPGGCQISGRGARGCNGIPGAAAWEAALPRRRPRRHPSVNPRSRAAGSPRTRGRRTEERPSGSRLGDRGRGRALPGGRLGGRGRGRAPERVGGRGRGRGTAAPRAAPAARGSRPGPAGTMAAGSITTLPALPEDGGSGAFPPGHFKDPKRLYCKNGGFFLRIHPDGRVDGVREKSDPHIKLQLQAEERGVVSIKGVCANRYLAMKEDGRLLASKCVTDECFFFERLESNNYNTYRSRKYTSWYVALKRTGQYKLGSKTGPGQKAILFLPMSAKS
The nature of experiment [7]: JC-1 mitochondrial potential readout, lung cancer cells – cell-based, A549, JC-1 fluorescence, basal, 24 h, 100 nL, profiling panel (AID 1138).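 Further: A549 lung adenocarcinoma cells under basal conditions with no added stimulus; test concentration not given here.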 To be noted: higher = more signal.
Experiment [8] relates to Lefty1. Description: Lefty1 protein binding to printed compounds – biochemical, small-molecule microarray, 635/667 nm fluorescence, primary screen (AID 1139). To be noted: fluorescence 635/667, higher = more signal.
Experiment [9] deals with wheat germ agglutinin (Triticum aestivum), Alexa647-labelled. Description: Alexa647-WGA lectin binding to printed small molecules – biochemical, small-molecule microarray, 635/667 nm fluorescence, artefact control for SMM control-protein annotation, profiling panel (AID 1140).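 Further: score merges 667 nm feature emission with signal to noise over triplicate slides.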 To be noted: WGA-A647 binding, 635 nm fluorescence, higher = more signal.
In experiment [10] the target is Luciferin 4-monooxygenase (Photinus pyralis) (UniProt P08659). Description: inhibition of purified Photinus pyralis luciferase – biochemical, luminescence, purified enzyme, 2006 set, primary screen (AID 1141).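 Further: cell-free assay with purified firefly luciferase at 100 ng per well in PBS; test concentration not given here.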 As to conditions: purified firefly luciferase, SteadyGlo luminescence, 30 min; higher = more signal, called active from +8 up or from −8 down.
Sequence of Luciferin 4-monooxygenase (Photinus pyralis) (P08659 whole entry, looked up): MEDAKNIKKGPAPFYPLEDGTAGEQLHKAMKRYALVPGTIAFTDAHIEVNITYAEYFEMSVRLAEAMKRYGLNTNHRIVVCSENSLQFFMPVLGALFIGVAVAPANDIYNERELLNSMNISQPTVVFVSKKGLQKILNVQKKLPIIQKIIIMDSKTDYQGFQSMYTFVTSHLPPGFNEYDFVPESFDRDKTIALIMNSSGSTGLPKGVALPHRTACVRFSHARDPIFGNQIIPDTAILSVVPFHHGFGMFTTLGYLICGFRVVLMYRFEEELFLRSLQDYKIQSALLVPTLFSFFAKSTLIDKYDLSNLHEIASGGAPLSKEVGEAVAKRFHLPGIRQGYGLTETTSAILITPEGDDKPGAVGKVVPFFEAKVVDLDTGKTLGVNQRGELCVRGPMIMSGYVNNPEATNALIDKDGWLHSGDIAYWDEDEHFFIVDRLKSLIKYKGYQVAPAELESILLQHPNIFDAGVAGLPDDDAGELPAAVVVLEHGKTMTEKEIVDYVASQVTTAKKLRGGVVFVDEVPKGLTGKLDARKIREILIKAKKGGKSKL
Experiment [11] concerns Wnt5a (protein binding on small-molecule microarray). Description: small molecules binding Wnt5a protein – biophysical, small-molecule microarray, 635/667 nm fluorescence, primary screen (AID 1142).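 Further: fluorescence read at 667 nm with signal to noise per printed feature.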 As to conditions: 635 nm fluorescence, higher = more signal.
Experiment [12] in a line: ATP-based viability of Huh7 replicon cells – cell-based, CellTiter-Glo luminescence, basal, 48 h, cytotoxicity control for HCV replication inhibitor project, primary screen (AID 1143).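 Further: Huh7 hepatoma cells carrying a hepatitis C replication reporter with no stimulus; test concentration not given here.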 To be noted: higher = more signal, called active from +8 up or from −8 down. Background: In antiviral work, replicon cells carry a viral genome segment that copies itself.
Experiment [13] can be described thus: Pseudomonas biofilm growth suppression – PAO1 strain, BacTiter-Glo luminescence, LB-PBS, primary screen (AID 1144). As to conditions: P. aeruginosa PAO1 biofilm, 12 h, higher = more signal.
A short description of experiment [14]: basal CRE-LacZ reporter activity in PC12 – cell-based, unstimulated, primary screen (AID 1145). To be noted: no forskolin, luminescence, 4.5 h, higher = more signal, called active from +8 up or from −8 down.
Experiment [15] is described as follows: forskolin-driven CRE-LacZ activity in PC12 – cell-based, CRE-LacZ reporter, forskolin-stimulated, primary screen (AID 1146).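 Further: PC12 cells with 6xCRE LacZ reporter stimulated by forskolin 10 µM; beta-galactosidase reporter signal reflecting CREB driven transcription.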 As to conditions: luminescence, 4.5 h, higher = more signal, called active from +8 up or from −8 down.
Experiment [16] concerns the target Streptavidin (Streptomyces avidinii) (UniProt P22629). Put plainly: compounds binding control protein streptavidin – biophysical, small-molecule microarray, 635/667 nm fluorescence, artefact control for SMM compound annotation, primary screen (AID 1147).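 Further: signal reflects streptavidin binding to arrayed compounds as a control protein.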 To be noted: higher = more signal.
Experiment [17] can be described thus: probe aInhba binding on compound microarray – biochemical, small-molecule microarray, 635/667 nm fluorescence, primary screen (AID 1148).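 Further: score merges 667nm spot fluorescence with signal-to-noise for antibody binding to printed compounds.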 To be noted: higher = more signal.
The target of experiment [18] is Torsin-1A (Homo sapiens) (UniProt O14656). Put plainly: TOR1A wild-type binding on microarray – cell lysate, small-molecule microarray, lysate, 635/667 nm, primary screen (AID 1149). To be noted: COS7 hTOR1A-WT lysate, 635 nm fluorescence, higher = more signal.
Sequence of Torsin-1A (Homo sapiens) (O14656 whole entry, looked up): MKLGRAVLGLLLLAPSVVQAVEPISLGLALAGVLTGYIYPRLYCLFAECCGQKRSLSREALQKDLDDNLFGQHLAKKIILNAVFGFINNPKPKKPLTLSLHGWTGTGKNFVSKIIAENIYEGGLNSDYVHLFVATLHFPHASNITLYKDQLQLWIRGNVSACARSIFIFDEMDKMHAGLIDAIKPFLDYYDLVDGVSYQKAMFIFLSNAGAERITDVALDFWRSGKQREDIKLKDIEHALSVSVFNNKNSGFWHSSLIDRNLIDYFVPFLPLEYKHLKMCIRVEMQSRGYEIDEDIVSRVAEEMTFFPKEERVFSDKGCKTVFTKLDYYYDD
Experiment [19] shares this target. Description: torsin A mutant lysate binding on microarrays – cell lysate, small-molecule microarray, COS7 lysate, 635/667 nm fluorescence, primary screen (AID 1150).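 Further: score pools 667 nm emission and signal to noise measuring lysate protein binding.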 To be noted: COS7 hTOR1A mutant lysate, 635 nm fluorescence, higher = more signal.
Experiment [20] deals with Sonic hedgehog protein (Shh). Put plainly: Sonic hedgehog microarray binding compounds – biochemical, small-molecule microarray, 635/667 nm fluorescence, primary screen (AID 1151).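 Further: Shh protein binding to compounds spotted on small-molecule microarray slides; score combines spot fluorescence intensity with signal-to-noise across triplicate slides.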 As to conditions: 635 nm fluorescence, higher = more signal.

For five compounds, composite z-score and z-score results are on record in PubChem BioAssay.

Calls of active or inactive are those of the source. Unless noted, how the calls were made is not given here.

Sequence of Streptavidin (Streptomyces avidinii) (P22629 whole entry, looked up): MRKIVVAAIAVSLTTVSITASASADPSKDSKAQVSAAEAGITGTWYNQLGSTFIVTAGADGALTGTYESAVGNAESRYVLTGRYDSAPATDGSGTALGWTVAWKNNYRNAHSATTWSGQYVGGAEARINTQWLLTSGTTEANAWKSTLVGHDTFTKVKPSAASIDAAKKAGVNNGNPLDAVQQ
Sequence of Focal adhesion kinase 1 (Homo sapiens) (Q05397 whole entry, looked up): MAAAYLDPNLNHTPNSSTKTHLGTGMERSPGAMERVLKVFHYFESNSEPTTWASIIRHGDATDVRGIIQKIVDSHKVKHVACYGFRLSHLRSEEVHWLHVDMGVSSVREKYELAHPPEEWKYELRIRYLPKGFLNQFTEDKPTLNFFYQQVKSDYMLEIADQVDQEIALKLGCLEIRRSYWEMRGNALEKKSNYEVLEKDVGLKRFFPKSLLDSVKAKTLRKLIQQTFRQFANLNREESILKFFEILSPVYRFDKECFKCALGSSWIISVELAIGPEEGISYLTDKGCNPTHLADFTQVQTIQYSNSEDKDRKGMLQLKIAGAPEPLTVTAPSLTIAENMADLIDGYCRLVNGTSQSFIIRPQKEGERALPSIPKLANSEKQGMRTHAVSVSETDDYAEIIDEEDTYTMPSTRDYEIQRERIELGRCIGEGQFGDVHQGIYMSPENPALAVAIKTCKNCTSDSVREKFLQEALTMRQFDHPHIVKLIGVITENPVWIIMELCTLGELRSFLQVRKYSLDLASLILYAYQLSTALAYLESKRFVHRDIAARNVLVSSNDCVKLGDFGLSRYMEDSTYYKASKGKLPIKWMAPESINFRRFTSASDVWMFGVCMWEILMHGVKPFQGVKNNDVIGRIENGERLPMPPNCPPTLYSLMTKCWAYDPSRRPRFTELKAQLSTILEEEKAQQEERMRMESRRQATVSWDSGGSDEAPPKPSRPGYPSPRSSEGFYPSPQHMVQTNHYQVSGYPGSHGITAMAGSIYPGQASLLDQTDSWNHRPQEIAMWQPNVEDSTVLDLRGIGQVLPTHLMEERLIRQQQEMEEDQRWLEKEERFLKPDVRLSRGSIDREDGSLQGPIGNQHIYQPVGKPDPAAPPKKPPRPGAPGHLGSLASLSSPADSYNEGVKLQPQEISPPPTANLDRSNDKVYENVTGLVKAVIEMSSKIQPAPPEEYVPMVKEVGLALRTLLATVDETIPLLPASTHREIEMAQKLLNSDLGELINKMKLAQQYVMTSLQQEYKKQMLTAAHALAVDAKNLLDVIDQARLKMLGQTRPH

For the compound `CO[C@H]([C@@H](C)[C@H](OC)c1ccccc1)[C@H](C)[C@@H](OC)[C@H](C)C(C)=O`, the composite z-score in experiment [1] is 1; in experiment [2], -0.744; in experiment [3] it was 0.27; in [4], -0.464; in [5], -0.304; in experiment [6], 0.0135. Also, the composite z-score is 0.128 in experiment [8]; -0.496 in experiment [9]; -0.183 in [11]; -0.554 in experiment [16]; 0.809 in [17]; -0.225 in [18]. In addition, the composite z-score was -0.327 in experiment [19] and 0.497 in experiment [20]. Moreover, the z-score in experiment [7] was 1.1; in experiment [10] it was -1.87 (inactive); in experiment [12], 0.0807 (inactive); in experiment [13], 0.185 (inactive); in experiment [14], -0.98 (inactive); in experiment [15] it was -0.358 (inactive).
Regarding `C=C(/C(=C/C[C@H](OC(=O)c1ccncc1)c1ccc(OCCO)cc1)c1cnc2ccccc2c1)C(C)C`, the composite z-score in experiment [1] came to 0.426; in experiment [2] it was 1.21; in experiment [3], 0.144; in [4], 0.853; in experiment [5], 1.47; in experiment [6], 1.82. Further, the composite z-score in experiment [8] amounted to 1.52; in experiment [9] it was 0.843; in [11] it was 1.32; in [16], 1.3; in experiment [17] it was 0.0471; in experiment [18], 1.12. Further, the composite z-score in experiment [19] was determined as 0.551; in experiment [20], 2.16. In addition, the z-score in [7] is 1.26; in [10], -2.12 (inactive); in [12], -2.02 (inactive); in [13], -0.295 (inactive); in experiment [14] it was 6.42 (inactive); in experiment [15], -0.429 (inactive).
For the compound `O=C1[C@H]2[C@H]3[C@H](O)[C@H](O)CC(=NOCc4ccccc4)[C@@H]3CC[C@H]2C(=O)N1Cc1ccccc1`, the composite z-score is -0.0529 in [1]; 0.719 in experiment [2]; 0.166 in experiment [3]; -0.757 in experiment [4]; 0.371 in experiment [5]; 0.47 in [6]. The composite z-score in experiment [8] was 0.597; in experiment [9], 0.0885; in experiment [11], -0.0408; in experiment [16] it was 0.336; in [17] it was -0.128; in [18], -0.0549. Further, the composite z-score in experiment [19] stood at 0.282; in [20], 0.84. For the same compound, the z-score was -0.806 in [7]; 1.09 (inactive) in experiment [10]; 0.0627 (inactive) in [12]; 0.76 (inactive) in experiment [13]; 0.155 (inactive) in [14]; 0.663 (inactive) in experiment [15].
Take `C[N+](C)(C)CCCCCCNC(=O)[C@@H]1C[C@@H]2C(=O)N3CCC[C@H]3C(=O)N2[C@@H]1c1cccc(OCCO)c1`: the composite z-score in [1] is 1.06; in experiment [2], 0.049; in experiment [3], 0.622; in experiment [4] it was -1.47; in [5] it was 1.27; in experiment [6] it was 0.941. For the same compound, the composite z-score was 0.915 in experiment [8]; -0.122 in experiment [9]; -0.0544 in [11]; -1.05 in experiment [16]; -0.0754 in experiment [17]; -0.383 in experiment [18]. The results for the composite z-score in [19] and in experiment [20] were 0.624 and 2.25, respectively. Also, the z-score in [7] is -0.518; in experiment [10], 0.688 (inactive); in experiment [12], -0.345 (inactive); in experiment [13], -1.34 (inactive); in [14], -1.34 (inactive); in experiment [15], 0.27 (inactive).
As for `c1ccc(C2NCCc3c2[nH]c2ccccc32)cc1` (stereo not given), the composite z-score is 0.191 in experiment [1]; -0.805 in [2]; -0.0707 in experiment [3]; -1.82 in experiment [4]; 0.236 in [5]; 0.737 in experiment [6]. Also, the composite z-score in experiment [8] was 0.588; in experiment [9], 0.466; in experiment [11], -0.18; in [16], -0.26; in experiment [17], -0.101; in experiment [18], 0.586. Besides, the composite z-score in [19] was 0.462; in experiment [20], -0.12. Moreover, the z-score in experiment [7] was -0.104; in experiment [10], 0.495 (inactive); in experiment [12], -0.92 (inactive); in experiment [13] it was -0.0191 (inactive); in [14] it was -0.253 (inactive); in experiment [15], -1.11 (inactive).
